Compound activity as filed in PubChem.
Mot1-301 SUMO: blocks SUMOylation pathway, rescuing yeast Mot1-301 growth. S. cerevisiae Mot1-301 growth rescue, ATP luminescence, 38.5C; percent above DMSO median, 100 means doubled. growth rescue, % at 18.8 µM. 1% of 320,000 active. AID 2716;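 active = every valid replicate shows activation above 250% relative to neutral control wells; inactive = the rest, any valid replicate at or below 250%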;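 also: OY570 slx delta 5 strain wells were the positive control but not used for scaling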
aDG glyco act: increases alpha dystroglycan glycosylation; 0.22% of 360,000 active; activation, % at 10 µM; Pro5-aDG cells, alpha-DG glycosylation AlphaScreen (IIH6); 0% Pro5, 100% B10-LARGE cell signal;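 active = activation of at least 8% versus controls, or a plate z-score of at least 8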;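 also: Pro5 are CHO cells carrying HIG-tagged alpha-DG that lacks glycosylation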
A1 inh: inhibitors of the anti-apoptotic protein A1, read as caspase activation; 0.066% of 330,000 active; AID 2462; MEF A1-2A-BIM cells, Caspase-Glo 3/7 luminescence, 3 h; percent of clofoctol response, vehicle zero; caspase activation, % (test concentration not listed);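 active = over half of replicate activation scores above 10%, or exactly half above 10 with the replicate mean above 10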
AI-2 QS modul: Vibrio harveyi AI-2 quorum sensing modulation. Vibrio harveyi JMH597 AI-2 luminescence/OD600 ratio, 9 h; active compounds read low; strain lacks LuxN and CqsS sensors; 0 = neutral-control median. activity change, % at 7.5 µM. 0.4% of 300,000 active. AID 2094; in the data active = activity change below about -75%, passing the limit was not always enough;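 also: luminescence divided by OD600 gain over 9 h not by final OD600 alone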
ARNT TACC3 PPI: ARNT/TACC3 interaction disruption; Q9Y6A5; AlphaScreen His-ARNT PAS-B/GST-TACC3 binding, luminescence; TACC3 fragment carries E629A point mutation; inhibition, % at 9.99 µM; 0.66% of 390,000 active;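 active = mean inhibition of replicates at least 50% and at least half of replicates each reaching 50%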;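 also: 0% = complete ARNT plus TACC3 wells and 100% = ARNT alone without TACC3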
Mot1 SUMO dose: yeast SUMO pathway inhibition in dose response; shares compounds with Mot1-301 SUMO; S. cerevisiae Mot1-301 galactose growth, ATP luminescence, 24 h; -100 = growth of slx-deleted rescue strain; growth activity, percent, % at 42 µM; 2,300 tested, under 10 active;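 active = Signal drops as the depositor expects, and the fitted half-maximal dose is no more than ten times the top valid tested dose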;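 also: more negative values mean stronger growth rescue toward the control strain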
An asterisk follows results filed as active; · = no result shown; + = active, no number; [ ] = dose if it differs, or a comment. An excerpt weighted towards active compounds, which were near 1.8% of everything screened.

SMILES | Mot1-301 SUMO | aDG glyco act | A1 inh | AI-2 QS modul | ARNT TACC3 PPI | Mot1 SUMO dose
Cc1ccc(C)c(N2CCN(C(c3ccncc3)c3nnnn3Cc3ccccc3)CC2)c1 (stereo not given) | 422* | 0 | -1 | 35 | -1 | 1[21 µM]
CC(=NNC(=S)N1CC2CCC(CC2)C1)c1ccccn1 | · | 1 | · | · | · | ·
O=C(NCCCNC(=O)c1cnccn1)c1ccc(Cl)cc1 | 255 | 0 | 0 | 11 | 6 | ·
Cn1c(O)c(N=NC(=O)CNC(=O)/C=C/c2ccccc2)c2ccccc21 | 13 | 0 | 0 | 17 | 1 | ·
Oc1ccc(CN2CCN(c3ccccc3)CC2)c2cccnc12 | 0 | 0 | 1 | 4 | 14 | ·
O=C(c1cc(F)ccc1F)C1CCCN(C(=O)c2ccc3nccnc3c2)C1 (stereo not given) | 670* | 0 | 0 | -6 | 5 | -1
CC(C)C(=O)NCCSc1c[nH]c2ccccc12 | 598* | 0 | 1 | 31 | -3 | 0
O=C1OC(Cc2ccccn2)C(O)=C1C1=NCCCN1 (stereo not given) | 375* | 0 | 0 | 22 | -17 | 0
COc1ccc(O)c(/C=N/Nc2nc3ccccc3[nH]2)c1 | 0 | 0 | 0 | 19 | -13 | ·
CN(C)/C=C/C(=O)c1ccncc1 | 877* | 0 | 0 | -1 | -5 | 0
CC(C)(C)c1ccc(-c2nc(C=O)c3ccccn23)cc1 | 412* | 1 | 0 | 12 | 2 | -1
COc1ccc(C(=O)Nc2nc(N3C(=O)c4ccccc4C3=O)n(-c3ccccc3)n2)cc1 | 3 | 0 | 0 | 26 | 16 | ·
COC(=O)C[C@H]1CC[C@H]2[C@H](COc3ccc(NC(=O)c4cnccn4)cc3C(=O)N2C)O1 | · | · | · | · | 5 | ·
CC(NC(=O)c1cccs1)c1ccc(Br)cc1 (stereo not given) | 800* | 0 | 0 | 4 | 1 | 0
CCNc1ccccc(C(=O)/C=C/c2ccc3c(c2)OCO3)c1=O | 439* | 0 | 0 | 32 | 16 | 0
CCOC(=O)c1ccc(CNC(=O)C2CCCCC2C(=O)OCC(F)(F)F)o1 (stereo not given) | + | 0 | 0 | 34 | · | 0
CCOC(=O)[C@]12CCC=C1N(CCC1=CCCCC1)C(=O)[C@H](CC(=O)N1CCN(C(=O)C3CC3)CC1)C2 | · | 0 | · | · | · | ·
O=C(Cn1cnc([N+](=O)[O-])n1)NCc1ccccc1 | -16 | 0 | 0 | 25 | 10 | ·
O=C(CCNC(=O)c1ccc(Br)cc1)NCc1ccccc1F | 812* | 0 | 0 | · | 1 | -1
Cc1cc(Nc2ccc(Cl)cc2)n(-c2ccccc2)n1 | -10 | 0 | -1 | 3 | 0 | ·
CCn1cnc2sc(-c3ccccc3)cc2c1=O | 412* | 0 | -1 | -1 | -8 | -1
O=C(Nc1ccccc1F)N1CCCCN2[C@H](CO)[C@H](c3ccc(C#Cc4cccnc4)cc3)[C@@H]2C1 | · | · | · | · | -6 | ·
Cc1cccc(N2CN=c3s/c(=C\c4ccccn4)c(=O)n3C2)c1 | 441* | 0 | -1 | 39 | -3 | 0
O=c1c2ccccc2nc(SCc2ccc([N+](=O)[O-])cc2)n1CCCO | 464* | 0 | 0 | 5 | -5 | 0
CC1(C(=O)Nc2cccc(-n3cnnn3)c2)Cc2ccccc2C(=O)O1 (stereo not given) | 408* | 0 | 0 | · | 4 | 0
SMILES | Mot1-301 SUMO | aDG glyco act | A1 inh | AI-2 QS modul | ARNT TACC3 PPI | Mot1 SUMO dose
Cc1ccccc1P(=O)(CO)c1ccccc1C | 414* | 0 | 0 | 1 | -14 | 1
Oc1ccccc1C=NCCN=Cc1ccccc1O | 9 | 0 | 0 | 2 | 4 | ·
CCC(NC(=O)c1ccccc1NC(=O)c1ccco1)C(=O)O (stereo not given) | 4 | 0 | -1 | 14 | 5 | ·
CCOC(=O)C1=C(C)NC(C)=C(C(=O)OCC)C1C(=O)OC1CCOC1=O (stereo not given) | 463* | 0 | 0 | 31 | 4 | 0
COc1c(C)cc(S(=O)(=O)NC2CC(C)(C)NC(C)(C)C2)c(C)c1C | 687* | 0 | 0 | 12 | -4 | 1
O=C(Nc1nc(-c2cccc([N+](=O)[O-])c2)cs1)C(c1ccccc1)c1ccccc1 | · | 0 | 0 | 2 | 5 | ·
Cc1ccc(OCc2nnc(SCC(=O)O)n2N)cc1 | 96 | 0 | 2 | 15 | -17 | ·
CCOC(=O)C1ON2CCCCC2C1(O)C(F)(F)F (stereo not given) | 528* | 0 | 1 | 15 | -7 | 1
CSc1cccc(N2C(=O)C3CCCN3C2=S)c1 (stereo not given) | 802* | 0 | 0 | 19 | -1 | 1
CCOC(=O)c1c(C)[nH]c2c1cc(O)c1ccccc12 | 769* | 3 | 0 | 20 | 6 | -1
COc1ccc(-c2csc(NC(=O)CS(=O)(=O)c3ccccc3)n2)cc1 | 31 | 0 | 0 | 22 | 2 | ·
O=C(Nc1ccc(F)cc1F)N1CCCN(c2ccc(C(F)(F)F)cn2)CC1 | 548* | 0 | -1 | 9 | -6 | -1
CC(C)Cc1cc(CN2CCC(CO)(Cc3ccccc3)CC2)[nH]n1 | 455* | 0 | 0 | 30 | 5 | -1
COc1ccccc1C(=O)N/C(=C\c1cn(C)c2ccccc12)C(=O)N1CCOCC1 | 5 | 0 | 1 | 10 | 0 | ·
CCCN(C1CCS(=O)(=O)C1)S(=O)(=O)c1ccc2ccccc2c1 (stereo not given) | 7 | 0 | 0 | · | -9 | ·
COCC#Cc1ccc([C@H]2[C@H]3CN(S(=O)(=O)c4ccc(OC)cc4)CCCCN3[C@H]2CO)cc1 | · | · | · | · | 6 | ·
COc1ccc(-n2c(Cc3cc(=O)[nH]c(=O)[nH]3)nnc2SCc2ccccc2)cc1 | -6 | 0 | 0 | -13 | -8 | ·
CC(=O)c1ccc2c3c(cccc13)C(=O)N(c1c(C)nn(C)c1C)C2=O | -14 | 0 | 0 | · | 1 | ·
CCC(C)(C)NC(=O)CN(C(=O)CNS(=O)(=O)c1ccc(C)cc1)c1ccc2c(c1)OCCO2 | -11 | 0 | -1 | 24 | 1 | ·
Cc1nn(-c2ccccc2)c(N)c1Sc1ccccc1[N+](=O)[O-] | -1 | 0 | 0 | 10 | 10 | ·
Cc1ccc(-n2c(SCC(=O)N(C)C3CCS(=O)(=O)C3)nc3ccccc3c2=O)cc1 (stereo not given) | 499* | 0 | 0 | 4 | -13 | 0
CCOc1ccc(C(=O)N/N=C/c2ccccc2[N+](=O)[O-])cc1 | 0 | 0 | -1 | 16 | 0 | ·
Cc1nn(Cc2ccc(C(=O)Nc3ccccc3C(F)(F)F)o2)c(C)c1Br | 440* | 3 | 0 | 19 | -8 | 0
